Compound activity (PubChem)
TDP1 inh = TDP1 (human) enzyme inhibition; Q9NUW8; recombinant TDP1, AlphaScreen DNA substrate cleavage; actives 0.28% (n = 350,000); Potency, µM (doses to about 130 µM), inactives show at the top dose activity change, negative = inhibition, usual class: inhibitors; further: on the % scale 0 is the no-effect control and ±100 the full control effect; nearly all actives have a fitted effect of over 40% in size
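Tdp1 1 nM final; 15 min RT w/ cpd; substrate 15 nM, 5 min; beads 10 ug/ml, 10 min; AlphaScreen read. Neg ctrl: no enzyme.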
ClpP mod = qHTS Assay for Activators of ClpP; ATP-dependent Clp protease proteolytic subunit (Bacillus subtilis (strain 168)), P80244; purified B. subtilis ClpP, FRET peptide cleavage, 20 min; Potency, µM (series often up to 57.5 µM), for the others: at the highest dose activity change, negative = active; actives 1.9% (n = 340,000); AID 651965, 2013; active means well fitted falling curve with a large enough effect; inconclusive means small, poorly fitted or top-dose-only effect; inactive means no such curve, though single readings can be large or run the other way; further: the source files actives as falling curves though it sought activators and does not explain the sign; nearly all actives have a fitted effect of over 65% in size
Target sequence (P80244 whole entry, looked up): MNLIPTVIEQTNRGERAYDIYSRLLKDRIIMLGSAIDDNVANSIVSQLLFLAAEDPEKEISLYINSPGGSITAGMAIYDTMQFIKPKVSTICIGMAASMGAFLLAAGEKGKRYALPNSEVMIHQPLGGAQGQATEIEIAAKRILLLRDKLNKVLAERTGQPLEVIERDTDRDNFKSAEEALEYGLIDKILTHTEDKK
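FRET quenching reversal measured ClpP activation: 10 microg/mL B. subtilis ClpP at pH 8 with the FRET-FV decapeptide, read at 430 nm after 320 nm excitation. The 20-min minus 0-min signal was scaled between DMSO/no-enzyme wells and ADEP (5.8 microM final).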
DT40 TDP1 CPT = growth inhibition of DT40 Tdp1-/-;hTDP1 cells with camptothecin (screen for TDP1 inhibitors). actives 12% (n = 420,000). Potency, µM (highest dose often 46.2 µM), for the others: top-dose activity change, negative = growth inhibition, most hits filed as inhibitors. chicken DT40 Tdp1-/-;hTDP1 cells + 20 nM CPT, ATP luminescence, 48 h. AID 686979; further: on the % scale 0 is the no-effect control and ±100 the full control effect; nearly all actives have a fitted effect of over 55% in size
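Chicken DT40 Tdp1-/- cells stably complemented with human TDP1 were seeded at 400 cells/well in medium containing 20 nM camptothecin, exposed to pin-transferred compounds, and grown at 37 °C for at least 48 hr. Viability was read as ATP luminescence.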
DT40 TDP1 no CPT = qHTS for Inhibitors of human tyrosyl-DNA phosphodiesterase 1 (TDP1): qHTS in cells in absence of CPT; DT40 Tdp1-/- hTDP1 cells, no CPT, ATP luminescence, 48 h; actives 15% (n = 420,000); Potency, µM (series often up to 46.2 µM), inactives show top-dose activity change, negative = growth inhibition, most hits filed as inhibitors; further: on the % scale 0 is the no-effect control and ±100 the full control effect; nearly all actives have a fitted effect of over 55% in size
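Luminescent ATP content (CellTiter-Glo) served as the growth readout. Knockout chicken DT40 cells expressing human TDP1 were exposed to compounds without camptothecin for a minimum 48 hr at 37 °C.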
Active calls of the source: *; ? = inconclusive; nt = no result given; ! = not active in a repeat; [ ] = another dose, or the depositor's remark. Rows were chosen to be rich in hits. Some 17% of all compounds tested hit in one or more screens of this group. Unless noted, the call rests on the fitted dose curve; in most records, active means well fitted curve in the direction sought with a large enough effect; inconclusive means small, poorly fitted or top-dose-only effect, or another doubt; inactive means no such curve, though single readings can be large; an effect the other way counts as inactive or inconclusive. Potency means the concentration at half of the fitted maximal effect.

SMILES	TDP1 inh	ClpP mod	DT40 TDP1 CPT	DT40 TDP1 no CPT
COc1ccc(CN2CCCC(c3nc(-c4ccncc4)ncc3-c3ccccc3)C2)cc1OC (centres undefined)	nt	nt	-4.7%[9.04 µM]	-3.3%
Nc1[nH]c(=O)nc2c1ncn2C1OC(CO)C(O)C1O (centres undefined)	-0.5%	-0.5%	?	?
N#Cc1ccccc1OCC(=O)N1CCN(c2ccccc2)CC1	2.9%	-0.1%	-12.0%	-0.3%
CCOc1cc(C2C(C(=O)OC)=C(C)NC3=C2C(=O)c2ccccc23)c(Br)cc1O (centres undefined)	7.6%	1.4%	?	18.4µM*
O=C(COC(=O)/C=C/c1ccc([N+](=O)[O-])cc1)NCC1CCCCC1	0.0%	-2.6%	-11.1%	3.4%
O=C(COC(=O)c1ccc(Cl)cc1O)NC(=O)C1CCCCC1	3.0%	nt	4.0%	-1.1%
O=S(=O)(N(Cc1ccccc1)[C@@H](CO)Cc1ccccc1)N(Cc1ccccc1)[C@@H](CO)Cc1ccccc1	1.5%	-1.3%	?	5.62µM*
Cc1cc(=O)oc2c3c(cc(OCC(=O)NC(C)C)c12)OC(C)(C)CC3	nt	nt	-16.7%	-27.2%
O=c1[nH]c(-c2ccccc2O)nc2ccccc12	3.7%	nt	5.0%[9.04 µM]	-12.6%[9.04 µM]
CC(C)c1ccc(NC(=O)c2ccc(F)c(S(=O)(=O)N3CCc4ccccc43)c2)cc1	5.2%	-7.4%	5.17µM*	7.31µM*
O=C(Nc1ccccc1)N1CCCC(c2nc(-c3ccc(F)cc3)no2)C1 (centres undefined)	3.8%	0.6%	?	18.4µM*
c1ccc(OCc2nc3c4c(ncn3n2)-c2ccccc2CC42CCCC2)cc1	0.0%	12.6µM*	?	?
Cc1ccc(/C=C/S(=O)(=O)NCCC(=O)NCc2ccccc2F)cc1	2.8%	nt	-1.7%	-25.9%
Cc1ccccc1CCNC(=O)c1ccc(Cl)c(S(=O)(=O)N2CC(C)OC(C)C2)c1 (centres undefined)	-6.4%	-2.8%	18.4µM*	?
CCCCNC(=S)Nc1ccc([N+](=O)[O-])cc1	0.6%	-0.3%	?	23.1µM*
C[C@H](CO)N1C[C@H](C)[C@@H](CN(C)S(=O)(=O)c2ccccc2F)Oc2ncc(Br)cc2C1=O	nt	0.8%	-20.2%	-26.3%
OCc1cc(C(O)CNCCCCCCOCCCCc2ccccc2)ccc1O (centres undefined)	0.0%	4.9%	18.8µM*!	13µM*
Cc1ccc(S(=O)(=O)Oc2ccc(C3C4=C(CCCC4=O)N(CCC(=O)O)C4=C3C(=O)CCC4)cc2Cl)cc1	-2.6%	25.1µM*	-6.0%	-21.0%
CS(=O)(=O)N1CCc2cc(-c3csc(NC(=O)C(c4ccccc4)c4ccccc4)n3)ccc21	0.0%	-4.5%	11.6µM*	?
COCCN(CC(=O)NC1CCCCC1)C(=O)/C=C/C(=O)c1ccc(OC)cc1O	5.6%	nt	2.06µM*	2.31µM*
CCC(=O)NC(C)c1cc(Cl)c2cccnc2c1O (centres undefined)	0.0%	nt	nt	nt
Cc1ccc(N2C(=O)[C@@H]3CSC(c4ccc(C(F)(F)F)cc4)N3C2=O)cc1 (some centres undefined)	1.3%	1.5%	0.4%	-19.5%
C=C(C)C(O)/C=C/CCCCCCC (centres undefined)	9.0%[21 µM]	nt	nt	nt
COc1ccc(CCn2c(O)cc3nn(-c4nc5ccccc5s4)c(=O)c-3c2C)cc1	nt	nt	-26.0%	16.4µM*
COc1ccc(CN2CCCC(c3nc(C)ncc3-c3ccc(F)cc3)C2)c(OC)c1OC (centres undefined)	nt	nt	11.6µM*	?
SMILES	TDP1 inh	ClpP mod	DT40 TDP1 CPT	DT40 TDP1 no CPT
Cc1ccc(C)c(CN2CCC(CNC(=O)C(CC(C)C)N3Cc4ccccc4C3=O)CC2)c1 (centres undefined)	3.7%	1.4%	?	11.6µM*
COc1ccc(CN2C(=O)CCC2(C)c2nnnn2C2CCCCC2)cc1 (centres undefined)	nt	0.3%	-30.1%	?
O=c1cnc2cncnc2n1Cc1ccccc1Cl	nt	nt	2.31µM*	1.3µM*
c1ccc(-c2ccc(CN3C[C@@H]4C(c5ccccc5)C5(c6cccnc6)CC4(C5)[C@H]3c3ccccc3)cc2)cc1 (some centres undefined)	9.3%	-2.8%	?	?
N#C/C(=N\Nc1ccc(S(=O)(=O)N2CCOCC2)cc1)C(N)=S	8.6%	nt	?	?
COc1ccc(N2CCN(C(c3ccccc3)c3nnnn3C(C)(C)C)CC2)cc1 (centres undefined)	nt	-6.7%	-6.0%	?
O=[N+]([O-])c1ccc(NNC(=S)Nc2ccc(F)cc2)cc1	23.3%[56.1 µM]	-1.4%	4.61µM*	3.26µM*
COc1ccc(/C=C/C(=O)c2ccccc2O)cc1CN1CCOCC1	3.4%	-4.0%	16.4µM*	?
COCCCN1CC(=O)N2C(c3cccc(OC)c3OC)c3[nH]c4ccccc4c3C[C@H]2C1=O (some centres undefined)	nt	-1.0%	-6.6%	-4.2%
CN(C)c1ccc(C(CNC(=O)c2c(F)cccc2Cl)N2CCOCC2)cc1 (centres undefined)	-1.2%	0.1%	-23.5%	-20.1%
CCOC(=O)C1=C(c2ccccc2)NC(N)=NC1c1ccc(OCc2ccc(C(=O)OC)cc2)cc1 (centres undefined)	5.5%	-2.0%	?	13µM*
COc1ccc(-n2nc(C(=O)Nc3cc(OC)c(OC)c(OC)c3)c(=O)n(C)c2=O)cc1	3.0%	0.0%	?	-27.7%
COc1ccc2c(CCNC(=O)c3ccc([N+](=O)[O-])cc3)c[nH]c2c1	2.9%	nt	-21.4%	?
CCS(=O)(=O)NCCCCc1ccccc1	7.0%	1.2%	2.6%	-4.1%
O=[N+]([O-])c1cc(-c2csc(NCCc3nc4cc(C(F)(F)F)ccc4n3CCCO)n2)ccc1Cl	nt	0.5%	?	?
CCCCCc1cc(=O)oc2c(C(CCN(CC)CC)c3ccc(N(C)C)cc3)c(OC)cc(OC)c12 (centres undefined)	12.5%	10.3%	?	16.4µM*
NC(=O)c1c(/N=C/c2cccs2)sc2c1CCCC2	nt	-16.2%	3.66µM*	3.66µM*
Cc1cccc(NC(=O)N2CCN3CCCCC3C2)c1C (centres undefined)	5.6%	0.7%	4.2%	2.7%
CC(C)CC(NC(=O)c1ccc(Cl)cc1)C(=O)OCC(=O)c1ccc2c(c1)NC(=O)CO2 (centres undefined)	8.8%	1.5%	11.6µM*	11.6µM*
O=C(NCc1ccccc1F)C(=O)NCC(c1ccco1)S(=O)(=O)c1cccs1 (centres undefined)	0.0%	-0.1%	?	?
CCCCn1c(SCc2nc3ccccc3s2)nc2ccccc2c1=O	-4.2%	-5.9%	20.6µM*	8.2µM*
CCN(CC)S(=O)(=O)c1ccc(N2CCCCC2)c(NC(=O)C2CCN(C(=O)c3ccc(F)cc3)CC2)c1	nt	nt	?	23.1µM*
CCOC(=O)c1c(S(=O)(=O)N2CCCC(C(=O)NCc3ccccc3OC)C2)c(C)n(C)c1C (centres undefined)	4.4%	0.9%	-24.5%	-1.4%
COc1cccc(NC(=O)C2(C)CCN2Cc2cccc(OC)c2F)c1 (centres undefined)	nt	1.1%	?	20.6µM*
